# The list is not random: actives were taken first. Their share in the collection is about 2.5%.
# Marburg entry inh = inhibitors of Marburg virus binding or cell entry | Marburg virus pseudotyped entry inhibition, cell reporter | Potency, µM (titrated, usually from 37.8 µM), inactives show top-dose activity change, negative = inhibition, most hits filed as inhibitors | hit rate 1.8% among 300,000 | AID 540276; calls by dose curve; tested in HEK293 cells
# VACV Venus inh = vaccinia inhibition (Venus reporter). Vaccinia virus Venus reporter expression, fluorescence. Potency, µM (doses to about 36.5 µM), inactives show at the top dose activity change, negative = inhibition, hits mostly inhibitors. hit rate 0.46% among 330,000. AID 720580; calls by dose curve; tested in A549 cells; note: nearly all actives have a fitted effect of over 30% in size
# VACV mCherry inh = vaccinia inhibition (mCherry reporter); Vaccinia virus mCherry reporter infection, fluorescence; Potency, µM (doses to about 36.5 µM), for the others: at the top dose activity change, negative = inhibition, usual class: inhibitors; hit rate 0.63% among 310,000; calls by dose curve; tested in A549 cells; note: nearly all actives have a fitted effect of over 35% in size
# LASV entry inh = blocks Lassa virus binding to or entry into cells | Lassa virus pseudotype entry inhibition, cell reporter | Potency, µM (highest dose often 37.9 µM), for the others: top-dose activity change, negative = inhibition, most hits filed as inhibitors | hit rate 1.2% among 300,000 | AID 540256; calls by dose curve; tested in HEK293 cells; note: nearly all actives have a fitted effect of over 50% in size
# Starred values were filed as active, the others as inactive; i = inactive; ? = inconclusive; . = not tested or not shown; [ ] = dose if it differs, or a comment. % is set by controls: 0 for no effect and ±100 for the full control effect; potency is the fitted concentration of half-maximal effect.
SMILES,Marburg entry inh,VACV Venus inh,VACV mCherry inh,LASV entry inh
CSc1ncccc1C(=O)N1CCOc2ccc(C(C)(O)CCn3cccn3)cc2C1 (stereo not drawn),.,-1%,i,.
COCc1ccc(C(=O)N2CCOc3ccc(CN4CCN(c5ccc(F)cc5)CC4)cc3C2)o1,.,-31%,-5%,.
CN=C(c1ccco1)n1c(=S)nc(-c2ccco2)n(C)c1=S,-2%[46.1 µM],13µM*,?,7%
O=C(O)CCNc1ccc(NCCC(=O)O)c2c1C(=O)c1ccccc1C2=O,.,20%,-9%,.
CSCCC(NC(=O)c1ccccc1)C(=O)N1CC=C(c2ccccc2)CC1 (stereo not drawn),?,-18%,-4%,11µM*
Cn1c(OCc2cccnc2)nc2c1c(=O)n(Cc1ccc(Br)cc1)c(=O)n2C,-22%,.,.,-14%
CCn1c(C(=O)NCc2ccccc2Cl)cc2sc(Cl)cc21,?,-8%,-9%,.
O=C(NCCc1ccccc1)c1ccc2c(c1)OCO2,1.3µM*,-13%,-10%,1.1µM*
Nc1ccc(C23CC4CC(CC(CO)(C4)C2)C3)cc1,13%,.,.,6%
O=C(Nc1ccc(Cn2cccn2)cc1)c1ccc(COc2cccc(Br)c2)cc1,0.56µM*,?,?,5.6µM*
O=C(Nc1cccc(/C=C/c2ccccn2)c1)c1ccc(-n2cncn2)c([N+](=O)[O-])c1,?,?,14µM*,?
O=C1c2cccc(OCC(=O)N3CCCc4ccccc43)c2CCN1Cc1ccc(Br)cc1,?,?,?,21µM*
O=C(C[n+]1c(Cl)ccc2ccccc21)c1ccc2ccccc2c1,.,-12%,-14%,.
COc1ccc(C)cc1NC(=O)NC1CCCCCCC1,?,-14%,-9%,?
c1ccc(-c2ccc(SCc3cccnc3)nn2)nc1,-16%[46.1 µM],?,11µM*,11%
C[C@H](ON=C1[C@H]2CCn3c(=O)n(-c4ccccc4)c(=O)n3[C@@H]2[C@H](O)[C@@H]2O[C@H]12)c1cn([C@H](CO)Cc2ccccc2)nn1,7%[14.2 µM],.,.,?
O=C(COc1cccc2cccnc12)N/N=C/c1ccccc1O,?,-27%,2.5µM*,?
CCOC(=O)c1cc2c(=O)n3ccccc3nc2n(Cc2ccco2)c1=NC(=O)c1cc(C)cc(C)c1,27%[46.1 µM],10µM*,?,?
O=C(N/N=C/c1ccc(F)cc1)c1cc(-c2ccccn2)nc2ccccc12,-13%,-15%,-19%,-4%
CC(C)c1ccc(/C=C(\c2nc3ccccc3[nH]2)S(=O)(=O)c2ccccc2)cc1,?,10µM*,8.9µM*,?
COC(=O)c1c(OCc2ccccn2)cc(=O)n2c1CCN(Cc1ccc3nsnc3c1)CC2,.,0%,-2%,.
COc1ccc2c(c1)[C@@H](NC(=O)C(F)(F)F)C1CCCCC21c1ccccc1 (stereo partly drawn),-4%[14.2 µM],.,.,.
Cc1nc2ccccc2c2oc(C(=O)NCCN3CCCCC3C)cc12 (stereo not drawn),21µM*,-3%,20%,6%
CCOCCCNC(=O)C(c1ccccc1)N(Cc1cccs1)C(=O)c1ccccc1O (stereo not drawn),?,-10%,-2%,?
COc1ccc(/C=N/Nc2ncc(C(F)(F)F)cc2Cl)cc1OC,13µM*,-23%,-30%,3%
SMILES,Marburg entry inh,VACV Venus inh,VACV mCherry inh,LASV entry inh
O=C(NN=C1CCCC1)c1[nH]c2ccc(Br)cc2c1-c1ccccc1,8.9µM*,?,11µM*,?
COc1ccc(-c2cccc3c2OC(CNC(=O)c2ccc4c(c2)OCO4)C3)nn1 (stereo not drawn),.,4%,-5%,.
C[C@@H]1C[C@@H]2OC(=O)[C@]3(C)[C@H]2[C@@H](OC3(C)O)[C@]2(C)C(=O)C=C[C@H]12 (stereo partly drawn),.,?,-13%,.
CCC(=O)c1ccc(OCc2ccc(C(=O)OC)cc2)cc1,10µM*,-11%,-1%,?
O=C(CN1C(=O)c2ccccc2S1(=O)=O)c1ccccc1F,?,-9%,-6%,?
Cc1cc(=O)[nH]c(N/N=C/c2ccccn2)n1,2.6µM*,?,?,7.1µM*
Cc1nnc(-c2ccccc2)c(=O)n1/N=C/c1c(O)ccc2ccccc12,?,?,3.2µM*,?
C[C@H]1[C@@H]2O[C@H]2CCO[C@H]1c1cccc(Br)c1,-16%[14.2 µM],.,.,.
Cc1cc(NC(=O)COC(=O)CNS(=O)(=O)c2ccc(C)c(C)c2)no1,14%,.,.,-2%
Cc1cc(Cl)ccc1OCC(=O)N1CCCN(C(=O)COc2ccc(Cl)cc2C)CC1,15µM*,-17%,-6%,?
COc1ccc(C2=NOC(C(=O)NCc3ccc(F)cc3)C2)cc1OC (stereo not drawn),?,?,-32%,0.82µM*
CCN(CC)c1ccc2cc(NC(=O)CCC(=O)O)c(=O)oc2c1,1.8µM*,-8%,-9%,?
Cc1cc(C)n(-c2nc(NC(C)C)nc(NC(C)(C)C)n2)n1,.,-18%,-11%,.
Cc1cc2cc(CN(Cc3ccco3)S(=O)(=O)c3c(C)ccc4nsnc34)c(=O)[nH]c2cc1C,?,.,.,8.2µM*
CCCCOc1ccc(N(CC(=O)NC2CCCC2)C(=O)CCC(=O)Nc2ccccn2)cc1,?,2%,-13%,-5%
O=C(NC1CCN(C(=O)N2c3ccccc3Sc3ccccc32)CC1)c1ccco1,?,-17%,-13%,?
COc1ccc(C(=O)Cn2c(NCCCO)nc3ccccc32)cc1,.,-1%,-21%,.
O=C(Nc1ccc(S(=O)(=O)NC2=NCCCCC2)cc1)c1ccc([N+](=O)[O-])s1,?,11µM*,13µM*,?
O=C(/C(=N\Nc1ccc([N+](=O)[O-])cc1)Sc1nnnn1-c1ccccc1)c1ccccc1,0.89µM*,?,?,12%
COC(=O)c1c(OCc2cccnc2)cc(=O)n2c1CCN(C(=O)c1c3c(nn1C)CCCC3)CC2,.,-14%,-15%,.
COc1nn(-c2ccccc2)c(=O)c(Cl)c1Cl,?,28µM*,?,?
S=C(NC1CCCCC1)N1CCn2cccc2C1c1cccnc1 (stereo not drawn),8.9µM*,-2%,-5%,?
C=C(C)COc1ccc(-c2[nH]ncc2-c2ccccc2OC)c(O)c1,7.9µM*,?,-23%,?
C=CCn1c(SCC(=O)N2CCOCC2)nc2scc(-c3ccco3)c2c1=O,-13%,.,.,10µM*
COc1cccc(CN2CCC(n3cc(C(=O)NC4CCCC4)nn3)CC2)c1O,.,-1%,-4%,.
SMILES,Marburg entry inh,VACV Venus inh,VACV mCherry inh,LASV entry inh
COC(=O)c1ccc(N2C(=O)C[C@H](N3CCN(C(=O)c4ccco4)CC3)C2=O)cc1,21%,.,.,.
CC(Oc1ccccc1)C(=O)N[C@@H]1C(=O)N2C(C(=O)OCC3CCCCC3)C(C)(C)S[C@H]12 (stereo partly drawn),.,-9%,i,.
Cc1ccc(NS(=O)(=O)c2cc(NC(=O)c3cc4c(s3)CCCC4)ccc2C)c(C)c1,?,5%,-12%,-4%
Cc1[nH]nc2ccc(-c3cncc(OC[C@@H](N)Cc4c[nH]c5ccccc45)c3)cc12,.,0.89µM*,?,.
C=CCOCCC=C1c2ccccc2[C@@H](OC)[C@@H]1C,-8%[14.2 µM],.,.,.
N=c1c2c(-c3ccccc3)c(-c3ccccc3)n(Cc3ccco3)c2ncn1Cc1ccccc1,-8%,-6%,-10%,1%
CCOc1cc(Br)c(CN2C(=O)NC3(CCCCCC3)C2=O)cc1OCC,11µM*,-13%,-11%,.
Cc1ccc2c(/C=C/c3c[nH]c4ccccc34)ccnc2c1C,.,18%,-15%,.
Brc1cccc[n+]1CCCCCC[n+]1ccccc1Br,.,-12%,-14%,.
CCCCCCN1C[C@@H](n2cc(COC(=O)c3ccccc3)nn2)[C@H](O)C[C@H]1c1ccccc1,.,.,.,13%[46.1 µM]

# Assay outcomes deposited in PubChem by National Center for Advancing Translational Sciences (NCATS).
